In PubChem BioAssay (NCI):
About 83,000 compounds went through this panel and 20% of them were active in at least one assay; those are over-represented in the sample as a whole.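 Single-dose data. Exposure time 48 hours. Values below 10 considered active.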 Values without a mark were called inactive. Active and inactive are the calls of the source.

Test system: RXF 393 renal
Assay: NCI-60 one-dose screen, 48 h (100 = growth as untreated, 0 = no growth, -100 = all killed)
Details: 10 µM unless noted

Compound	growth
CSCCC1NC(=O)C(C(C)=Nc2ccccc2)=C1O (centres undefined)	109%
CC1(C)C2CCC(O)(C(=O)O)C1C2 (centres undefined)	136%
COc1ccc(CCN2COc3c([C@@H](C)CCC=C(C)C)ccc(C)c3C2)cc1OC	63.9%
COc1ccc(C(=O)C(CN(C)C)c2ccccc2)cc1 (centres undefined)	18.6%
Oc1ccc(CCCCCCc2ccc(O)cc2)cc1	60.4%
c1ccc(C2=Nc3ccccc3SC2)cc1	129%
O=C(O)c1cn(-c2ccccc2)nc1-c1ccc(O)cc1	108%
COc1cc(/C=C/C(=O)c2c(C)nc3ccccc3c2C)ccc1OCCCOc1cc2c(cc1OC)C(=O)N1CCC[C@H]1C=N2	-83.7% (active)
COc1ccc(Br)c2ccccc12	109%
CC(=O)c1cccc(Nc2ncnc3ccc(NC(=O)c4ccco4)cc23)c1	80.6%
CCN(CC)c1ccc(C(=N)c2ccc(N(C)C)cc2)cc1	12.8%
CCCCCCCCCCCCCCCCCC1=NC(C)(C)CN1C(C)(C)CO	-68.7% (active)
COC(=O)c1ccc(NC(N)=NCCC(C)(C)c2ccc(C(F)(F)F)cc2)nc1	58.7%
CCCCCCCCCCCC1=NC(C)(C)CN1C(C)(C)CO	56.3%
CO[C@@]12[C@@H]3NC3CN1C1=C(C(=O)C(N)=C(C)C1=O)[C@@H]2COC(N)=O (some centres undefined)	11.9%
Cc1cc(NC(=O)c2ccc(N)cc2)ccc1N=Nc1ccc2cc(S(=O)(=O)O)cc(S(=O)(=O)O)c2c1	110%
CCCCCCCCCCCCCCCC1=NCC[N+]1(CCO)CCO	34.9%
CC1CN(CCCOC(=O)Nc2ccc(Cl)cc2)CCN1C(C)(C)C (centres undefined)	126%
O=c1c2sc3ccccc3c2nnn1-c1ccc(F)c(Cl)c1	47.3%
Clc1ccccc1Nc1nnc(-c2ccncc2)s1	107%
COc1cc2c(cc1I)-c1c(cc(OC)c(OC)c1OC)CC[C@@H]2NC(C)=O	29.8%
COC(=O)c1cc(Cl)cc([N+](=O)[O-])c1O	97.1%
CCN(CC)c1ccc2nc3c4ccccc4c(=O)cc-3n(-c3ccccc3)c2c1	6.05% (active)

Test system: SF-268 CNS
Assay: as above
Details: 10 µM unless noted

Compound	growth
COc1cc(-c2nc(-c3nc4cc(C(=O)c5ccccc5)ccc4[nH]3)cc3c2[nH]c2ccccc23)cc(OC)c1OC	99.5%
COc1cc(C2=NOC(c3cc(OC)c(OC)c(OC)c3)C2)ccc1OCCCCOc1cc2c(cc1OC)C(=O)N1CCC[C@H]1C=N2 (some centres undefined)	-29.5% (active)
O=C(CCCCCCc1nc2ccc(Br)cc2[nH]1)NO	11.1%
O=C(Nc1cccc(Cl)c1)Nc1cc(C(F)(F)F)ccc1Cl	41.8%
CCCCC(CCc1ccccn1)C(=O)c1ccccc1 (centres undefined)	122%
Nc1cccc(S(=O)(=O)c2cccc(N)c2)c1	107%
O=[N+]([O-])c1ccccc1CN1CCCCC1	112%
COc1cc2c(cc1OCCCOc1cc3c(cc1OC)C(=O)N1CCC[C@H]1C=N3)C=CC(C)(C)O2	91.2%
CCCCCCCCCC1=NC(C)(C)CN1C(C)(C)CO	94%
COCCn1c(Nc2ccc(C(=O)NO)cc2)nc2ccccc21	82.3%
CSCCC1NC(=O)C(C(C)=Nc2ccccc2)=C1O (centres undefined)	111%
CC1(C)C2CCC(O)(C(=O)O)C1C2 (centres undefined)	112%
Oc1ccc(CCCCCCc2ccc(O)cc2)cc1	65.2%
COc1cc(/C=C/C(=O)c2c(C)nc3ccccc3c2C)ccc1OCCCOc1cc2c(cc1OC)C(=O)N1CCC[C@H]1C=N2	-47.9% (active)
COc1ccc(Br)c2ccccc12	108%
CCCCCCCCCCCCCCCCCC1=NC(C)(C)CN1C(C)(C)CO	-84.6% (active)
CCCCCCCCCCCC1=NC(C)(C)CN1C(C)(C)CO	69.1%
Cc1cc(NC(=O)c2ccc(N)cc2)ccc1N=Nc1ccc2cc(S(=O)(=O)O)cc(S(=O)(=O)O)c2c1	115%
CC1CN(CCCOC(=O)Nc2ccc(Cl)cc2)CCN1C(C)(C)C (centres undefined)	106%
Clc1ccccc1Nc1nnc(-c2ccncc2)s1	105%
COC(=O)c1cc(Cl)cc([N+](=O)[O-])c1O	112%
CCN(CC)c1ccc2nc3c4ccccc4c(=O)cc-3n(-c3ccccc3)c2c1	15.5%

Test system: SF-295 CNS
Assay: as above
Details: 10 µM unless noted

Compound	growth
COc1cc(-c2nc(-c3nc4cc(C(=O)c5ccccc5)ccc4[nH]3)cc3c2[nH]c2ccccc23)cc(OC)c1OC	77.1%
COc1cc(C2=NOC(c3cc(OC)c(OC)c(OC)c3)C2)ccc1OCCCCOc1cc2c(cc1OC)C(=O)N1CCC[C@H]1C=N2 (some centres undefined)	13.4%
O=C(CCCCCCc1nc2ccc(Br)cc2[nH]1)NO	-17.2% (active)
CCCCOc1ncnc2nc[nH]c12	110%
CC(C)=CCC[C@H](C)c1ccc(C)c2c1OCN(CCO)C2	98.6%
O=C(Nc1cccc(Cl)c1)Nc1cc(C(F)(F)F)ccc1Cl	-1.4% (active)
CCCCC(CCc1ccccn1)C(=O)c1ccccc1 (centres undefined)	104%
Nc1cccc(S(=O)(=O)c2cccc(N)c2)c1	100%
O=C(Nc1ccc2ncnc(Nc3ccc(F)c(Cl)c3)c2c1)c1cccs1	46.4%
O=[N+]([O-])c1ccccc1CN1CCCCC1	112%
COc1cc2c(cc1OCCCOc1cc3c(cc1OC)C(=O)N1CCC[C@H]1C=N3)C=CC(C)(C)O2	123%
CCCCCCCCCC1=NC(C)(C)CN1C(C)(C)CO	122%
COCCn1c(Nc2ccc(C(=O)NO)cc2)nc2ccccc21	61.9%
O=C(CSc1ccc(Cl)cc1)Nc1ccc(-c2nc3ccccc3s2)c(Cl)c1	22.3%
COc1cc(/C=C2\C(=O)Nc3ccc(N(C)C)cc32)cc(OC)c1OC	7.29% (active)
CC(C)(C)NC(=O)C(OC(=O)C1CCc2cc(F)ccc2O1)c1ccccc1Cl (centres undefined)	95.4%
CSCCC1NC(=O)C(C(C)=Nc2ccccc2)=C1O (centres undefined)	97.7%
CC1(C)C2CCC(O)(C(=O)O)C1C2 (centres undefined)	103%
COc1ccc(CCN2COc3c([C@@H](C)CCC=C(C)C)ccc(C)c3C2)cc1OC	43.1%
COc1ccc(C(=O)C(CN(C)C)c2ccccc2)cc1 (centres undefined)	54.3%

Compound	growth
Oc1ccc(CCCCCCc2ccc(O)cc2)cc1	65.1%
c1ccc(C2=Nc3ccccc3SC2)cc1	97.2%
O=C(O)c1cn(-c2ccccc2)nc1-c1ccc(O)cc1	92.8%
COc1cc(/C=C/C(=O)c2c(C)nc3ccccc3c2C)ccc1OCCCOc1cc2c(cc1OC)C(=O)N1CCC[C@H]1C=N2	-47.6% (active)
COc1ccc(Br)c2ccccc12	110%
CC(=O)c1cccc(Nc2ncnc3ccc(NC(=O)c4ccco4)cc23)c1	91.9%
CCN(CC)c1ccc(C(=N)c2ccc(N(C)C)cc2)cc1	-13.1% (active)
CCCCCCCCCCCCCCCCCC1=NC(C)(C)CN1C(C)(C)CO	54.3%
COC(=O)c1ccc(NC(N)=NCCC(C)(C)c2ccc(C(F)(F)F)cc2)nc1	29.5%
CCCCCCCCCCCC1=NC(C)(C)CN1C(C)(C)CO	90.3%
CO[C@@]12[C@@H]3NC3CN1C1=C(C(=O)C(N)=C(C)C1=O)[C@@H]2COC(N)=O (some centres undefined)	5.61% (active)
Cc1cc(NC(=O)c2ccc(N)cc2)ccc1N=Nc1ccc2cc(S(=O)(=O)O)cc(S(=O)(=O)O)c2c1	106%
CCCCCCCCCCCCCCCC1=NCC[N+]1(CCO)CCO	76.7%
CC1CN(CCCOC(=O)Nc2ccc(Cl)cc2)CCN1C(C)(C)C (centres undefined)	107%
O=c1c2sc3ccccc3c2nnn1-c1ccc(F)c(Cl)c1	4.36% (active)
Clc1ccccc1Nc1nnc(-c2ccncc2)s1	88.7%
COc1cc2c(cc1I)-c1c(cc(OC)c(OC)c1OC)CC[C@@H]2NC(C)=O	-1.65% (active)
COC(=O)c1cc(Cl)cc([N+](=O)[O-])c1O	101%
CCN(CC)c1ccc2nc3c4ccccc4c(=O)cc-3n(-c3ccccc3)c2c1	-36.7% (active)
